In PubChem BioAssay AID743100 (Vanderbilt Specialized Chemistry Center, 2013) one finds % ACh max response data, which are given here for 13 compounds.

Values without a mark were called inactive. Active and inactive are the calls of the source.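 How the source made its calls: active means calcium response above 60% of the acetylcholine maximum at human M5, as a positive modulator; inactive means the rest.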

Chain of Muscarinic acetylcholine receptor M5 (Homo sapiens) (P08912 whole entry, looked up): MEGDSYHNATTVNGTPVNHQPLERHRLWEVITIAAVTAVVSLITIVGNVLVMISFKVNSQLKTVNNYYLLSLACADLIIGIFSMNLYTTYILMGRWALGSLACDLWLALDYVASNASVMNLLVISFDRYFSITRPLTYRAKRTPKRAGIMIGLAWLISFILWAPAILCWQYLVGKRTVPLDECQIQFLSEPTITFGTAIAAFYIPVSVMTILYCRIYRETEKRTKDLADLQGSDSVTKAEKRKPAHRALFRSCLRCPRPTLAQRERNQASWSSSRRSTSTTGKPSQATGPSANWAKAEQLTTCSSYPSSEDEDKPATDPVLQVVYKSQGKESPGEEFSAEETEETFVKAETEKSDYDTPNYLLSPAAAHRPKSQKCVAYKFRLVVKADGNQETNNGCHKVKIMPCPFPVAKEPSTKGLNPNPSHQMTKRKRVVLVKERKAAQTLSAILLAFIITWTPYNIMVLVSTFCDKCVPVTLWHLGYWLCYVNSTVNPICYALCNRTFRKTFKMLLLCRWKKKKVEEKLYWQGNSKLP

The test concerns the target Muscarinic acetylcholine receptor M5 (Homo sapiens) (UniProt P08912). Description: potentiators of ACh response at human M5 – cell-based, single concentration, CHO-K1 hM5, calcium flux (AID 743100). The conditions noted are these: CHO-K1 hM5, Fluo-4 calcium flux, ACh EC20, hits give high values; at 10 µM unless noted. A general note: Calcium assays in cells follow changes in intracellular calcium, usually with a dye or a luminescent sensor.
With `CCN(Cc1ccccc1)C(=O)C1CCN(S(=O)(=O)c2ccccc2C#N)CC1`, the % ACh max response was 24% [at 30 µM]. The result for `CCN(Cc1ccccc1)C(=O)C1CCN(S(=O)(=O)c2cccc3nsnc23)CC1` reads 40.8% [at 30 µM]; that for `CCN(Cc1ccccc1)C(=O)C1CCN(S(=O)(=O)c2ccc(C)cc2)CC1`, 73.7% [at 30 µM] (active). For `CCCc1ccc(S(=O)(=O)N2CCC(C(=O)N(CC)Cc3ccccc3)CC2)cc1`, the % ACh max response was 62.9% [at 30 µM] (active). To `CCN(Cc1ccccc1)C(=O)C1CCN(S(=O)(=O)c2ccc3ncccc3c2)CC1` belongs 63.4% [at 30 µM] (active). For `CCN(Cc1ccccc1)C(=O)C1CCN(S(=O)(=O)c2ccccc2C(F)(F)F)CC1`, the % ACh max response was 21.7% [at 30 µM].

As for `CCN(C(=O)C1CCN(S(=O)(=O)c2ccc3c(c2)CCC3)CC1)[C@H](C)c1ccccc1`, the % ACh max response was 91.5% (active). To `CCN(Cc1ccccc1OC(F)(F)F)C(=O)C1CCN(S(=O)(=O)c2ccc3cn[nH]c3c2)CC1` belongs 73.2% (active). The result for `CCN(Cc1ccncc1)C(=O)C1CCN(S(=O)(=O)c2ccc3cn[nH]c3c2)CC1` reads 22.4%; that for `CCN(Cc1ccccc1)C(=O)C1CCN(S(=O)(=O)c2ccccn2)CC1`, 36.4%; that for `CCN(Cc1ccccc1)C(=O)C1CCN(S(=O)(=O)c2ccc(C(C)(C)C)cc2)CC1`, 59.3% [at 30 µM]. To `CCN(Cc1ccc(OC)cc1)C(=O)C1CCN(S(=O)(=O)c2ccc3cn[nH]c3c2)CC1` belongs 32%; to `CCN(Cc1ccccc1)C(=O)C1CCN(S(=O)(=O)c2cccc(F)c2)CC1`, 63.2% [at 30 µM] (active).
